Source: PubChem (National Center for Advancing Translational Sciences (NCATS))
TDP1 cell CPT = growth inhibition of DT40 Tdp1-/-;hTDP1 cells with camptothecin (screen for TDP1 inhibitors); chicken DT40 Tdp1-/-;hTDP1 cells + 20 nM CPT, ATP luminescence, 48 h; 12% of 420,000 active; Potency, µM (titrated, usually from 46.2 µM), for inactives: at the top dose activity change, negative = growth inhibition, actives largely listed as inhibitors; note: potency is the fitted concentration of half-maximal effect; nearly all actives have a fitted effect of over 55% in size
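Cell growth measured by CellTiter-Glo luminescence after a minimum 48 h, 37 C compound exposure with 20 nM CPT in Tdp1-knockout DT40 cells stably expressing hTDP1, seeded 400/well; qHTS titration format.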
RORgamma inh = inhibitors of mouse ROR gamma transcriptional activity. Potency, µM (series often up to 53.6 µM), without a hit: top-dose activity change, negative = inhibition, most hits filed as inhibitors. Drosophila S2 Gal4-RORgamma UAS-luciferase reporter, 20 h. AID 2551. P51450. 5.4% of 310,000 active; note: potency is the fitted concentration of half-maximal effect; nearly all actives have a fitted effect of over 60% in size
Target sequence (P51450 whole entry, looked up, the tested form may be a part): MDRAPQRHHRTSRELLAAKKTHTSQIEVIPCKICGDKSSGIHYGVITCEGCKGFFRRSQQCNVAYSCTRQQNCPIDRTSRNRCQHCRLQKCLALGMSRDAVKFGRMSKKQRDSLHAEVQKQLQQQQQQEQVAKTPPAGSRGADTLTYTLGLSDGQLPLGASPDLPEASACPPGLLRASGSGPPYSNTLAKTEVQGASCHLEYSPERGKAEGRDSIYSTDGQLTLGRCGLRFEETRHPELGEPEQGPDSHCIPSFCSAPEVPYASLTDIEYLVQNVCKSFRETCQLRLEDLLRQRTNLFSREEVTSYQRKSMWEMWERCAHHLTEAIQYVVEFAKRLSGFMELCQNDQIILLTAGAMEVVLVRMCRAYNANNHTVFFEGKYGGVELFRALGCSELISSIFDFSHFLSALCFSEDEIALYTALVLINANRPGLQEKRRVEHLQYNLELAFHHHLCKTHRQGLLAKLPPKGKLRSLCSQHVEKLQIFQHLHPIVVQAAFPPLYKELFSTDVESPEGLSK
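ROR gamma transcriptional activity was tracked as Gal4-UAS luciferase output in stably transfected Drosophila Schneider cells, with compound added 1 hr before 700 uM copper sulfate induction and a 20 hr ambient-temperature incubation.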
Gal4-VP16 FLuc = Gal4-VP16 reporter inhibition counter-screen; Drosophila S2 Gal4-VP16 UAS-luciferase, luminescence, 20 h; Potency, µM (titrated, usually from 53.6 µM), without a hit: top-dose activity, negative = inhibition, hits mostly inhibitors; 3.5% of 310,000 active;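 note: Gal4-VP16 expression switched on by copper sulfate through the metallothionein promoter; potency is the fitted concentration of half-maximal effect; nearly all actives have a fitted effect of over 50% in size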
DT40 TDP1 no CPT = qHTS for Inhibitors of human tyrosyl-DNA phosphodiesterase 1 (TDP1): qHTS in cells in absence of CPT | DT40 Tdp1-/- hTDP1 cells, no CPT, ATP luminescence, 48 h | Potency, µM (doses to about 46.2 µM), for the others: at the highest dose activity change, negative = growth inhibition, actives largely listed as inhibitors | 15% of 420,000 active | AID 686978, 2013; note: potency is the fitted concentration of half-maximal effect; nearly all actives have a fitted effect of over 55% in size
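Stably hTDP1-transfected Tdp1-null chicken DT40 cells were treated with library compounds minus camptothecin and grown for at least 48 hr at 37 °C, after which cellular ATP was quantified by luminescence.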
LDHA inh = inhibitors of human lactate dehydrogenase A; 0.15% of 480,000 active; AID 1347041; purified LDHA, NADH/diaphorase-resazurin fluorescence; stronger effect = lower value; activity change, % (values are at about 110 or 230 µM); in the data active = activity change below about -30%; inconclusive = mostly about -25% to -30%;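 note: plate controls were DMSO wells for no effect and wells without enzyme for full effect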
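Human LDH5 at 2 nM final in Tris HCl pH 7.4 with 0.06 mM NADH and 0.2 mM pyruvate, reacted 5 minutes at room temperature. Remaining NADH coupled via diaphorase/resazurin; resorufin fluorescence read at 0 and 20 minutes, normalized to enzyme-free and DMSO wells.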
IL1B secr inh = blocks inflammasome-driven IL-1 beta release; 4.7% of 360,000 active; activity change, % at 57.5 µM; THP-1 LPS/ATP IL-1B secretion, AlphaLISA, 16 h; stronger effect = lower value; in the data active = activity change below about -50%; inconclusive = mostly about -30% to -49%
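Secreted IL-1B measured by AlphaLISA bead assay after 16 h compound exposure of THP-1 cells; compounds (final up to 57.5 uM) added 1 h before LPS (250 ng/mL) and ATP (1.25 mM) stimulation; lower signal means less secretion.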
An asterisk follows results filed as active; ? = inconclusive; / = not tested or not shown; [ ] = remark or other dose. An excerpt weighted towards active compounds, which were near 18% of everything screened. Unless noted, calls come from the whole dose curve; as a rule, active = well fitted curve in the direction sought with a large enough effect; inconclusive = small, poorly fitted or top-dose-only effect, or another doubt; inactive = no such curve, though single readings can be large; an effect the other way counts as inactive or inconclusive. Unless noted, % is set by controls: 0 for no effect and ±100 for the full control effect.

SMILES | TDP1 cell CPT | RORgamma inh | Gal4-VP16 FLuc | DT40 TDP1 no CPT | LDHA inh | IL1B secr inh
Cn1nc(C(C)(C)C)cc1NC(=O)c1ccc(Cl)c(Cl)c1 | / | / | / | / | 6 | /
CCCCCc1ccc(-c2cn(Cc3ccc(C(=O)c4ccccc4)cc3)nn2)cc1 | 3.3µM* | 5% | -3% | 4.1µM* | 1 | 4
O=C(NC(c1ccc(Cl)cc1)c1ccsc1)C1CCN(Cc2cccc(Cl)c2)CC1 (stereo unspecified) | 5.2µM* | / | / | 4.6µM* | -6 | 0
COc1cccc(C(C)(O)c2nc(-c3ccc(F)c(Cl)c3)cs2)c1 (stereo unspecified) | ? | / | / | ? | -4 | -23
COC(=O)C1=C(C)OC(N)=C(C#N)C1c1ccccc1F (stereo unspecified) | -22% | 25% | 4% | -9% | -2 | -15
COc1cnc(-c2ccccn2)nc1Oc1ccccc1 | 0.46µM* | 11µM* | ? | 0.46µM* | 1 | 15
NC(=O)C(=O)NN=C1C2CC3CC(C2)CC1C3 | 7% | -15% | 7% | 5% | -8 | 9
CC(=O)Nc1cc(-c2ccc(C(=O)N3CCOCC3)cc2)cn2c(-c3ccc(F)cc3)cnc12 | ? | / | / | 8.2µM* | 0 | -6
O=C(N/N=C/c1ccc(-c2ccccc2[N+](=O)[O-])o1)c1cncc(Br)c1 | ? | 6.3µM* | 5µM* | ? | 24 | ?
Cc1oc2cc(OS(=O)(=O)c3cccs3)ccc2c(=O)c1-c1ccccc1 | / | / | / | / | 0 | /
CN(C)CCOC(c1ccc(Cl)cc1)c1ccccn1 (stereo unspecified) | ? | 8%[10 µM] | 5% | ? | -3 | -1
O=C(CNC(=S)NC(=O)c1ccccc1)c1ccccc1 | 1% | 11µM* | ? | -19% | -8 | -22
Cc1ccc2nc(NC(=O)CS(=O)(=O)Cc3ccccc3)sc2c1 | -3% | -1% | 0% | -12% | 3 | -2
S=C1NC2=C(CCc3ccccc32)C(c2ccc(Cl)cc2)N1 (stereo unspecified) | / | / | / | / | 23 | /
CCC(Sc1ccc(Cl)cc1)C(=O)O (stereo unspecified) | / | / | / | / | 5 | /
COc1ccc(N2CCN(C(=O)C3CCN(S(=O)(=O)c4ccc5c(c4)oc(=O)n5C)CC3)CC2)cc1 | ? | 24% | 5% | 9.2µM* | 0 | 4
O=[N+]([O-])c1ccc(N2CCN(Cc3ccccc3)CC2)c2c1no[n+]2[O-] | 0.16µM* | / | / | 0.26µM* | 36 | -87*
COc1ccc(/C=C/C(=O)c2c(C)nc3ccccn23)cc1 | -12% | -8% | 12% | -9% | -1 | -5
COc1cccc(-c2csc(N3CCN(C(=O)C4CCCCC4)CC3)n2)c1 | ? | ? | 8% | ? | -6 | -73*
CCCNC(=O)/C(C#N)=C/c1c[nH]c2ccccc12 | / | / | / | / | 13 | /
CN(C)CCC(Oc1ccccc1OCc1ccccc1)c1ccccc1 (stereo unspecified) | ? | / | / | 16µM* | -9 | -90*
Cc1ccccc1Cn1nc(C)c(NC(=O)NC2CCCC2)c1C | / | / | / | / | 0 | /
Cc1ccc(NC(=S)NCCSc2ccc(Cl)cc2)cc1 | -27% | 0.79µM* | 0.89µM* | ? | -11 | -91*
Cc1ccc(NC(=O)CSc2n[nH]c(=O)c3cc(-c4ccco4)nn23)cc1 | / | / | / | / | -9 | /
CC(C)CCn1c(N2CCC(C(N)=O)CC2)nc2c1c(=O)n(C)c(=O)n2C | / | / | / | / | -3 | /
SMILES | TDP1 cell CPT | RORgamma inh | Gal4-VP16 FLuc | DT40 TDP1 no CPT | LDHA inh | IL1B secr inh
Cc1ccccc1S(=O)(=O)NC1OC(=O)C(Cl)=C1Cl (stereo unspecified) | 21µM* | -34% | -10% | ? | 1 | -107*
Cc1ccc(-c2cn3ccccc3n2)c(C)c1 | / | / | / | / | 6 | /
Cc1ccc2c(c1)N(CC(=O)Nc1ccccc1C(F)(F)F)C(=O)c1cccnc1O2 | ? | / | / | ? | -16 | /
CCNC(=O)N1c2ccc(OCC)cc2C(C)=CC1(C)C | ? | 2% | -3% | 18µM* | 17 | -12
Cc1ccc(NC(=O)CC(C)n2ccnc2)cc1Cl (stereo unspecified) | / | / | / | / | -2 | /
Cc1cc(C)c2nc(NNC(=O)c3cc(-c4cccs4)nc4ccccc34)sc2c1 | 4.6µM* | 1.8µM* | 10µM* | 5.2µM* | -10 | 115
CCn1c(SCC(=O)Nc2ccccc2N2CCCCC2)nc2c1c(=O)n(C)c(=O)n2C | 18µM* | 19% | -14% | 16µM* | 3 | -7
COC(=O)c1c(-c2ccc(Br)cc2)csc1NC(=O)Cc1ccc(OC)c(OC)c1 | ? | ? | ? | 10µM* | 2 | -6
Cc1cc(C)c(S(=O)(=O)NCCc2sc3nc(-c4ccc(F)cc4)nn3c2C)c(C)c1 | ? | / | / | 21µM* | -4 | /
COc1cc(OC)nc(NC(=S)NC(=O)c2ccccc2)n1 | -21% | 5µM* | ? | ? | -4 | 3
Cc1ccc(C)c(N2CCN(C(=O)C3CCN(S(=O)(=O)c4ccc5[nH]c(=O)oc5c4)CC3)CC2)c1 | 23µM* | / | / | 26µM* | 3 | /
O=C(COC(=O)c1n[nH]c2ccccc12)NC(=O)NC1CCCC1 | ? | 27% | -2% | -23% | 0 | 12
NS(=O)(=O)c1ccc(N/N=C/c2ccc(F)c(F)c2)c([N+](=O)[O-])c1 | / | / | / | / | 6 | /
CCOC(=O)C1CCCN(C(=O)c2ccc(OC)c(OC)c2)CC1 (stereo unspecified) | -9% | / | / | -7% | 1 | 28
COC(=O)c1cnc(Oc2ccc(NC(=O)NC(=O)c3c(F)cccc3Cl)cc2)cc1C(F)(F)F | 3.3µM* | 35% | -12% | 4.1µM* | -4 | 65
CCCCCn1c(NC(=O)c2ccco2)c(S(=O)(=O)c2ccc(C)cc2)c2nc3ccccc3nc21 | 21µM* | ? | -1% | 18µM* | 10 | -7
COc1ccc(CNC(=O)OC23CN(C(=O)OC(C)C)N(C(=O)OC(C)C)CC2(O)CN(S(=O)(=O)c2ccc(C)cc2)C3)cc1OC (stereo unspecified) | ? | / | / | ? | 3 | -6
O=C(COc1ccc(Br)cc1Cl)NC1CCN(Cc2ccccc2)CC1 | ? | 33% | -5% | ? | -1 | -81*
COc1cc(/C=C/c2cc(C(=O)O)c3ccccc3n2)ccc1O | / | / | / | / | -1 | /
CCN1C(=O)/C(=C\C=C\c2ccccc2[N+](=O)[O-])SC1=S | 26µM* | 42% | 17% | 12µM* | 4 | -21
NCc1ccc(NC(N)=O)cc1 | / | / | / | / | 1 | /
S=c1[nH]nc(CSCc2ccccc2Cl)n1C1CCCCC1 | ? | 0.5µM* | ? | ? | -4 | -10
CC(C)(C)c1ccc(-c2n[nH]c(=S)n2/N=C/c2ccncc2)cc1 | -25% | ? | 14µM* | ? | -2 | 15
CCOc1cc(N2CCOCC2)c(OCC)cc1NC(=O)c1[nH]c(C)c(C(C)=O)c1C | 8.2µM* | / | / | 5.8µM* | 3 | 18
O=C(COc1ccc(Cl)cc1)NCCc1csc(-c2cccnc2)n1 | / | / | / | / | 4 | /
COc1ccc(-n2c(C)cc(C(=O)Cn3c(NCCO)nc4ccccc43)c2C)cc1 | ? | -1% | 3% | 21µM* | -1 | 42
